Screening data (PubChem)
TRHR ag – agonists of human TRH receptor. P34981. TRHR cells, calcium flux fluo-8, FDSS agonist mode. activation, % at 2 µM. 0.18% of 360,000 active; in the data active = activation above about 30%
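Agonist-mode FDSS calcium read (Ex 480/Em 530, 1 s cycles) in 1536-well TRHR cells with fluo-8 dye, after 10-cycle baseline and 23 nL compound addition; TRH at EC20 (10 nM final) added afterwards for the enhancer phase.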
GLP1R ag – GLP-1 receptor (human) agonism; P43220; HEK293 GLP-1R CRE-luciferase, luminescence, 4-6 h; cells express a hypersensitive GLP-1R form; Potency, µM (highest dose often 45.6 µM), actives largely listed as activators; 0.007% of 380,000 active
Target sequence (P43220 whole entry, looked up): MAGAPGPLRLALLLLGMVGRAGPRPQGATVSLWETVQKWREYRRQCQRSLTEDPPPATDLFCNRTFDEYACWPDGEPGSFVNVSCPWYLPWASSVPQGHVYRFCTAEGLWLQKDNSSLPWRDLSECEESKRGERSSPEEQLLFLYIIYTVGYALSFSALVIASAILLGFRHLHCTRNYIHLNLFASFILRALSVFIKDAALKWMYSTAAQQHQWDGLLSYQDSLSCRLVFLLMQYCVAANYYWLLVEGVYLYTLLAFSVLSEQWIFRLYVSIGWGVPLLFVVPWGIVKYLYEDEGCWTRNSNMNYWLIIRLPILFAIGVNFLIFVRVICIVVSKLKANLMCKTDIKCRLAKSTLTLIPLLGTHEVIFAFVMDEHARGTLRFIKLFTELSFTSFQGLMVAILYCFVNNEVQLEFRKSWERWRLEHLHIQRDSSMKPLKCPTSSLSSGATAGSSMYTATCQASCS
GLP1R inv ag – GLP-1 receptor (human) inverse agonism. P43220. HEK293 GLP-1R CRE-luciferase, luminescence, 24 h; GLP-1R form is constitutively active. Potency, µM (top dose mostly 38.3 µM), usual class: inhibitors. 1.6% of 410,000 active; note: nearly all actives have a fitted effect of over 55% in size
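Using stably transfected HEK293 (constitutively active GLP-1R, cAMP-luciferase reporter), compounds were incubated 24 hr and luciferase measured by luminescence.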
TRHR enhancer – allosteric enhancers of human TRH receptor; P34981; TRHR cells, fluo-8 calcium fluorescence, EC20 TRH enhancement; enhancement, % at 2 µM; 0.66% of 360,000 active; in the data active = enhancement above about 30%
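Enhancer read-out: after compound pinning and an initial kinetic agonist-mode read, an EC20 of TRH (10 nM final) was injected and fluo-8 calcium signal (Ex 480/Em 530) followed at 1 s/cycle for 100 cycles in TRHR-expressing cells.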
PTHR1 agonist – PTHR1 (human) receptor agonism; Q03431; HEK293 GP2 PTHR1 cells, GloSensor cAMP luminescence, 1 h; Potency, µM (titrated, usually from 115 µM), usual class: activators; 0.075% of 410,000 active; AID 743266; note: nearly all actives have a fitted effect of over 55% in size
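HEK-293-derived GP2 cells expressing PTHR1 and a GloSensor cAMP reporter, 3,000/well, plated overnight, given luciferin plus IBMX (each 0.5 mM as added) for 1 h at 37 °C, then compound for 1 h at 37 °C. Luminescence was read after 15 min at room temperature.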
HEK293 tox – cytotoxic in the GLP-1 receptor inverse agonist counter-screen. HEK293 cAMP-luciferase reporter cells, luminescence, 24 h. 0.13% of 410,000 active. Potency, µM (doses to about 38.3 µM), most hits filed as inhibitors;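 note: loss of luciferase light is scored as toxicity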
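Luminescence readout: signal drop marks cytotoxicity. Plated cells grew 12 h at 37 °C, 5% CO2, received 23 nL compound for 24 h, then got luciferase reagent, read after 12 min at RT.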
Each line names hits and unclear results; the compound was inactive in the other large screens; ! = not active in a repeat. The list is not random: actives were taken first. Their share in the collection is about 2.4%. Unless noted, calls come from the whole dose curve; as a rule, active = well fitted curve in the direction sought with a large enough effect; inconclusive = small, poorly fitted or top-dose-only effect, or another doubt; inactive = no such curve, though single readings can be large; an effect the other way counts as inactive or inconclusive.

CC1CCCC(C)N1C(=O)CSc1nnc(C2CCCCC2)o1 (stereo not given)	GLP1R inv ag 3.2µM
O=C(O)c1ccc(C[n+]2c(-c3ccccc3)csc2Nc2ccccc2)cc1	none
Cc1ncsc1CCSc1nc2ccccc2c(=O)n1C	GLP1R ag 11.2µM
O=C(Nc1ccc(NC(=O)c2ccc(Br)cc2)c(Cl)c1)c1ccc(Br)cc1	none (no result: GLP1R ag)
O=C(NNC(=O)C1CCCC1)c1ccccc1F	TRHR enhancer 34.6
Cc1ccc(S(=O)(=O)NC(C)C(c2cccs2)N2CCN(C)CC2)cc1 (stereo not given)	GLP1R inv ag inconclusive
CCN(CC(=O)NCc1ccc(Cl)cc1)C(=O)c1sccc1C	none (no result: TRHR ag, TRHR enhancer)
COc1cc(NC(=O)c2n[nH]c(=O)c3ccccc23)cc(OC)c1	TRHR enhancer 35
Cc1onc(-c2ccccc2Cl)c1C(=O)NNC(=O)c1ccc(F)cc1	none
Cc1ccc(C(=O)Nc2ccc3c(c2)N(C)C(=O)c2ccccc2S3)cc1F	GLP1R inv ag 1.8µM, HEK293 tox inconclusive (no result: GLP1R ag)
CCCCn1c(N)c(N(CC)C(=O)C2CCCC2)c(=O)[nH]c1=O	TRHR enhancer 36
Nc1ccccc1C(=O)NCC1(c2ccccc2)CCCC1	GLP1R inv ag 3.2µM
CCCCCn1c(=O)[nH]c2cc(C(=O)NCCN3C(C)CCCC3C)ccc2c1=O (stereo not given)	GLP1R inv ag 1.8µM
CCn1cc2nc(SCc3cccc(C)c3)n(CCc3ccccc3)c(=O)c2n1	GLP1R inv ag 7.9µM (no result: GLP1R ag)
Cc1nc(NC(=O)CN2CCC(O)(c3ccc(F)cc3)CC2)sc1C	none
Cn1c(=O)n(C)c2cc(CNCc3ccc(C(=O)O)cc3)ccc21	none (no result: GLP1R ag)
COc1ccc(SC[C@H](C)CN2CC[C@H](NC(=O)OCc3ccccc3)CCC2=O)cc1	GLP1R inv ag 10µM (no result: TRHR ag, TRHR enhancer)
O=C(O)CSc1cccc[n+]1[O-]	none
CC1=NN(C(=O)CSCc2ccccc2)C(O)(c2ccc(Cl)cc2)C1 (stereo not given)	GLP1R inv ag inconclusive
Cc1nn(-c2cccc(C(F)(F)F)c2)c(=O)c2noc(C)c12	none
COC(=O)c1ccc(NC(=S)NC2CCCCC2C)cc1 (stereo not given)	GLP1R inv ag 10µM, HEK293 tox inconclusive
N#Cc1cc2c(nc1SCC(=O)N1CCCCC1)CCCCC2	GLP1R inv ag inconclusive
Cn1nc(C(C)(C)C)cc1NC(=O)C1(C)CCN1C(=O)c1ccccc1CCc1ccccc1 (stereo not given)	GLP1R inv ag inconclusive (no result: TRHR ag, TRHR enhancer)
O=S1(=O)c2ccc(Br)cc2N2CCC[C@@H]2CN1Cc1ccc(Cl)cc1	GLP1R inv ag inconclusive (no result: TRHR ag, TRHR enhancer)
COc1ccc(NC(=O)C2(C)CCN2C(=O)c2ccccc2CCc2ccccc2)cc1OC (stereo not given)	GLP1R inv ag inconclusive, HEK293 tox inconclusive (no result: TRHR ag, TRHR enhancer)
COc1ccc(NC(=O)c2sc3nc(Cc4ccccc4)cc(C(F)(F)F)c3c2N)cc1OC	TRHR enhancer 31.9
CCCCc1nc(SCC(=O)Nc2cc(C)on2)n[nH]1	none
O=C(c1ccccc1)N1N=C(c2ccccc2)CC1c1ccccc1O (stereo not given)	GLP1R inv ag 11.2µM
O=C1Nc2ccc(Br)cc2/C1=C/C1CC=CCC1 (stereo not given)	GLP1R inv ag 4.5µM
O=C(CSc1nc2ccccc2n1Cc1ccccc1)N/N=C/c1ccco1	none
Cn1c(SCC(=O)N2CCN(c3ccccc3)CC2)nnc1-c1c[nH]c2ccccc12	GLP1R inv ag inconclusive
CCOc1ccc(/C=C/C(O)=C2/C(=O)NC3(C)CC2c2ccccc2O3)cc1OC (stereo not given)	GLP1R inv ag inconclusive
CC(=O)NC(=O)c1nnn(Cc2ccccc2)c1NC(C)=O	TRHR enhancer 33.9
O=c1oc2ccccc2n1CCn1c2ccccc2c2nc3ccccc3nc21	none
CCc1cc(C(=O)OC)c(NC(=O)CN2CCN(C(=O)c3ccco3)CC2)s1	none
COc1ccc(C(=O)c2c(C)c3ccccc3n2CC(O)CNC(C)C)cc1 (stereo not given)	GLP1R inv ag 2.2µM, PTHR1 agonist inconclusive, HEK293 tox 8.9µM
COCCN(C(=S)Nc1cc(C)ccc1C)C(C)c1cccnc1 (stereo not given)	none
CC1CCCC(C)N1CCCNC(=O)c1cc2c(s1)-c1ccccc1OC2 (stereo not given)	GLP1R inv ag 2µM
COc1ccc(CC(=O)N2CCc3c([nH]c4ccccc34)C2c2ccc(SC)cc2)cc1 (stereo not given)	GLP1R inv ag inconclusive (no result: GLP1R ag)
Cc1nn(C2CCS(=O)(=O)C2)c(Cl)c1/C=C/C(=O)OCC(N)=O (stereo not given)	TRHR enhancer 33.3
CCOC(=O)C1CCN(C(=O)Cn2nc(CC)n3c(cc4sccc43)c2=O)CC1	GLP1R inv ag inconclusive, TRHR enhancer 30 (no result: GLP1R ag)
Cc1nn(C)c(C(=O)NC(=S)Nc2ccc([N+](=O)[O-])cc2)c1Cl	GLP1R inv ag inconclusive, HEK293 tox inconclusive
COc1ccc(-c2cc3ccccc3n2CC(O)CNCCO)cc1 (stereo not given)	GLP1R inv ag 2.8µM (no result: TRHR ag, TRHR enhancer)
CN(C)c1ccc(NC(=O)CSC2=Nc3ccccc3C3=NC(CCC(=O)NCc4cccs4)C(=O)N23)cc1 (stereo not given)	GLP1R inv ag 5.6µM (no result: GLP1R ag)
Cc1ccc(-c2cc(C(F)(F)F)nc(SCC(=O)c3cccc([N+](=O)[O-])c3)n2)cc1	GLP1R inv ag 5.6µM
CCOC(=O)C1C(=O)C=C(/C=C/c2ccc(N(C)C)cc2)CC1c1ccccc1 (stereo not given)	TRHR ag 73
COc1cc(C)ccc1OCc1cc(C(=O)N2CCN(C3CCCCC3)CC2)no1	GLP1R inv ag inconclusive
CCC(CCCO)CCC[C@H](C)CCC1OCCO1 (stereo not given in full)	GLP1R inv ag 8.9µM
Nn1c(CSc2ccccn2)nc2ccccc2c1=O	none
CC(=O)c1c(-c2ccccc2)c2cc(Cl)ccc2[nH]c1=O	none
CCCCCn1c(=O)[nH]c2cc(C(=O)NCCN3CCCCC3C)ccc2c1=O (stereo not given)	GLP1R inv ag inconclusive
CCO[C@@H]1OC(C(N)=O)=C[C@H](C(C)(C)C)[C@H]1CCCO	none (no result: TRHR ag, TRHR enhancer)
COc1cc(O)ccc1-c1nc2cc(C)ccn2c1Nc1ccccc1C	GLP1R inv ag 10µM (no result: GLP1R ag)
Cc1ccc(C(CNS(=O)(=O)c2ccc(Br)cc2)N2CCN(C)CC2)cc1 (stereo not given)	GLP1R inv ag 7.94µM
Cc1onc(-c2c(Cl)cccc2Cl)c1C(=O)Nc1ccc(Cl)cn1	GLP1R inv ag 1.78µM
Cc1cccc(N2CCN(C(=O)c3ccc(Cl)c(S(=O)(=O)N4CCc5ccccc5C4)c3)CC2)c1C	GLP1R inv ag 7.08µM
